# Assay results published in the supplement of paper PMC8728848.
# The entries come from a sample that favours the strongest signals as a whole.
# Assays:
# Experiment in all cases: glycan array binding signal (z-score within array); higher = stronger binding
# Details in all cases: glycan notation: IUPAC condensed, linker removed
# [1] = biological target: Fuc(a1-2)Gal(b1-3)GlcNAc(b1-2)Man(a1-3)[Fuc(a1-2)Gal(b1-3)GlcNAc(b1-2)Man(a1-6)]Man(b1-4)GlcNAc(b1-4)[Fuc(a1-6)]GlcNAc
# Summary of the method: (§1)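 Glycan array data came from 3228 arrays in the Consortium for Functional Glycomics database, and only arrays with an available protein sequence were kept. Glycan names were put into IUPAC-condensed notation, and columns mapping to the same glycan were averaged. The binding signal is a within-array Z-score, averaged across arrays of one protein sequence run at different concentrations or buffers and across linkers. A negative Z-score can be read as non-binding.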
# [2] = biological target: Fuc(a1-2)Gal(b1-4)Fuc(a1-3)]GlcNAc(b1-2)Man(a1-3)[Fuc(a1-2)Gal(b1-4)[Fuc(a1-3)]GlcNAc(b1-2)Man(a1-6)]Man(b1-4)GlcNAc(b1-4)GlcNAc
# Summary of the method: as §1
# Fuc(a1-2)Gal(b1-4)Glc6S = biological target: Fuc(a1-2)Gal(b1-4)Glc6S
# Summary of the method: as §1
# [3] = biological target: Fuc(a1-2)Gal(b1-4)GlcNAc(b1-3)[Fuc(a1-3)[Gal(b1-4)]GlcNAc(b1-6)]Gal(b1-4)Glc
# Summary of the method: as §1
# [4] = biological target: Fuc(a1-2)[Gal(a1-3)]Gal(b1-4)GlcNAc(b1-2)Man(a1-3)[Fuc(a1-2)[Gal(a1-3)]Gal(b1-4)GlcNAc(b1-2)Man(a1-6)]Man(b1-4)GlcNAc(b1-4)[Fuc(a1-6)]GlcNAc
# Summary of the method: as §1
# [5] = biological target: Fuc(a1-2)[GalNAc(a1-3)]Gal(b1-4)GlcNAc(b1-3)Gal(b1-4)GlcNAc(b1-3)Gal(b1-4)GlcNAc
# Summary of the method: as §1
# [6] = biological target: Fuc(a1-3)[Gal(b1-4)]GlcNAc(b1-6)[Gal(b1-3)GlcNAc(b1-3)]Gal(b1-4)Glc
# Summary of the method: as §1
# [7] = biological target: Fuc(a1-3)[GalNAc(b1-4)]GlcNAc6S
# Summary of the method: as §1
# [8] = biological target: Gal(b1-3)Gal(b1-4)GlcNAc(b1-2)Man(a1-3)[Gal(b1-3)Gal(b1-4)GlcNAc(b1-2)Man(a1-6)]Man(b1-4)GlcNAc(b1-4)GlcNAc
# Summary of the method: as §1
# [9] = biological target: Gal(b1-3)GalNAc(b1-4)[Neu5Ac(a2-3)]Gal(b1-4)Glc
# Summary of the method: as §1
# [10] = biological target: Gal(b1-3)GlcNAc(b1-3)Gal(b1-4)GlcNAc
# Summary of the method: as §1
# Gal(b1-4)Glc6S = biological target: Gal(b1-4)Glc6S
# Summary of the method: as §1
# [11] = biological target: Gal(b1-4)GlcNAc(b1-2)Man(a1-3)[Gal(b1-4)GlcNAc(b1-2)Man(a1-6)]Man(b1-4)GlcNAc(b1-4)GlcNAc
# Summary of the method: as §1
# [12] = biological target: Gal(b1-4)GlcNAc(b1-2)Man(a1-3)[Gal(b1-4)GlcNAc(b1-2)Man(a1-6)]Man(b1-4)GlcNAc(b1-4)[Fuc(a1-6)]GlcNAc
# Summary of the method: as §1
# [13] = biological target: Gal(b1-4)GlcNAc(b1-3)Gal(b1-4)Glc
# Summary of the method: as §1
# [14] = biological target: Gal(b1-4)GlcNAc(b1-3)Gal(b1-4)GlcNAc(b1-2)Man(a1-3)[Gal(b1-4)GlcNAc(b1-3)Gal(b1-4)GlcNAc(b1-2)Man(a1-6)]Man(b1-4)GlcNAc(b1-4)GlcNAc
# Summary of the method: as §1
# [15] = biological target: Gal(b1-4)GlcNAc(b1-3)Gal(b1-4)GlcNAc(b1-3)Gal(b1-4)GlcNAc(b1-2)Man(a1-3)[Gal(b1-4)GlcNAc(b1-3)Gal(b1-4)GlcNAc(b1-3)Gal(b1-4)GlcNAc(b1-2)Man(a1-6)]Man(b1-4)GlcNAc(b1-4)GlcNAc
# Summary of the method: as §1
# [16] = biological target: Gal(b1-4)GlcNAc(b1-3)Gal(b1-4)GlcNAc(b1-3)Gal(b1-4)GlcNAc(b1-2)Man(a1-3)[Gal(b1-4)GlcNAc(b1-3)Gal(b1-4)GlcNAc(b1-3)Gal(b1-4)GlcNAc(b1-2)Man(a1-6)]Man(b1-4)GlcNAc(b1-4)[Fuc(a1-6)]GlcNAc
# Summary of the method: as §1
# [17] = biological target: Gal(b1-4)GlcNAc(b1-3)Gal(b1-4)GlcNAc(b1-3)Gal(b1-4)GlcNAc(b1-2)[Gal(b1-4)GlcNAc(b1-3)Gal(b1-4)GlcNAc(b1-3)Gal(b1-4)GlcNAc(b1-6)]Man(a1-6)[Gal(b1-4)GlcNAc(b1-3)Gal(b1-4)GlcNAc(b1-3)Gal(b1-4)GlcNAc(b1-2)Man(a1-3)]Man(b1-4)GlcNAc(b1-4)[Fuc(a1-6)]GlcNAc
# Summary of the method: as §1
# [18] = biological target: Gal(b1-4)GlcNAc(b1-3)Gal(b1-4)GlcNAc(b1-3)Gal(b1-4)GlcNAc(b1-3)Gal(b1-4)GlcNAc(b1-3)Gal(b1-4)GlcNAc(b1-2)Man(a1-3)[Gal(b1-4)GlcNAc(b1-3)Gal(b1-4)GlcNAc(b1-3)Gal(b1-4)GlcNAc(b1-3)Gal(b1-4)GlcNAc(b1-3)Gal(b1-4)GlcNAc(b1-2)Man(a1-6)]Man(b1-4)GlcNAc(b1-4)GlcNAc
# Summary of the method: as §1
# [19] = biological target: Gal(b1-4)GlcNAc(b1-3)Gal(b1-4)GlcNAc(b1-3)[Gal(b1-4)GlcNAc(b1-3)Gal(b1-4)GlcNAc(b1-6)]GalNAc
# Summary of the method: as §1
# [20] = biological target: Gal(b1-4)GlcNAc(b1-6)[Gal(b1-4)GlcNAc(b1-3)]GalNAc
# Summary of the method: as §1
# Gal3S4S(b1-4)GlcNAc = biological target: Gal3S4S(b1-4)GlcNAc
# Summary of the method: as §1
# Gal4S(b1-4)GlcNAc = biological target: Gal4S(b1-4)GlcNAc
# Summary of the method: as §1
# [21] = biological target: GalNAc(a1-3)GalNAc(b1-3)Gal(a1-4)Gal(b1-4)Glc
# Summary of the method: as §1
# GalNAc(b1-3)GalNAc = biological target: GalNAc(b1-3)GalNAc
# Summary of the method: as §1
binder,measurement,setting,value
"BabA (Helicobacter pylori), O52269_HELPY (protein) AEDDGFYMSAGYQIGEAAQMVKNTKGIQELSDNYENLSNLLTRYSTLNTLIKLSADPSAVNAARENLGASAKNLIGDTKNSPAYQAVLLAINAAVGFWNVVGYVTQCGGNANGQKSTSSTTIFNNEPGYRSTSITCSLNGHMPGYYGPMSIENFKKLNEAYQILQTALKNGLPALKENNGTVNVTYSYTCSGEGNDNCSLQTTGVTNQNNGTKTETQTIDGKSVTTTISSKVVDSQ",glycan array binding signal (z-score),[1],-0.237
same,glycan array binding signal (z-score),[2],3.3
same,glycan array binding signal (z-score),Fuc(a1-2)Gal(b1-4)Glc6S,0.321
same,glycan array binding signal (z-score),[3],-0.3
same,glycan array binding signal (z-score),[4],-0.046
same,glycan array binding signal (z-score),[5],-0.054
same,glycan array binding signal (z-score),[6],0.017
same,glycan array binding signal (z-score),[7],-0.664
same,glycan array binding signal (z-score),[8],0.28
same,glycan array binding signal (z-score),[9],0.035
same,glycan array binding signal (z-score),[10],-0.811
same,glycan array binding signal (z-score),Gal(b1-4)Glc6S,-0.359
same,glycan array binding signal (z-score),[11],-0.732
same,glycan array binding signal (z-score),[12],0.092
same,glycan array binding signal (z-score),[13],-0.535
same,glycan array binding signal (z-score),[14],4.08
same,glycan array binding signal (z-score),[15],4
same,glycan array binding signal (z-score),[16],2.03
same,glycan array binding signal (z-score),[17],2.31
same,glycan array binding signal (z-score),[18],3.86
same,glycan array binding signal (z-score),[19],4.39
same,glycan array binding signal (z-score),[20],-0.568
same,glycan array binding signal (z-score),Gal3S4S(b1-4)GlcNAc,0.144
same,glycan array binding signal (z-score),Gal4S(b1-4)GlcNAc,0.875
same,glycan array binding signal (z-score),[21],-0.709
same,glycan array binding signal (z-score),GalNAc(b1-3)GalNAc,-0.807
